Results as given in PubChem BioAssay AID1159580 (chemical genetic matrix, 2015).
“And” between values parts separate entries of the source, which are not always exact repeats. Equal entries are not always repeated. About 2,000 (36%) of roughly 5,500 compounds were called active. Another 18% or so got no clear call; they are omitted. Cut-off read from the data, not from the text of the source: active = normalized growth mostly below about 0.91 (no sharp cut-off); inconclusive = no clear call, values can overlap the other calls; inactive = mostly above about 0.92. This is one part of the list.

Test: chemical genetic growth profiling, strain panel (AID 1159580);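 note: tested at 20 µM; growth read once vehicle control cultures reached saturation at 30 °C; 1 = growth at the plate median or of vehicle wells; lower values mean less growth of the strain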
Conditions: growth OD

Measured: normalized growth

CN(C)CCC(c1ccc(Br)cc1)c1ccccn1 (centres undefined)
inactive: S. cerevisiae deletion strains, locus YKL009W, strain mrt4, active compounds read low 0.99 | S. cerevisiae deletion strains, locus YKL068W, active compounds read low 1.01 | S. cerevisiae deletion strains, locus YKL085W, strain MDH1 (second series), active compounds read low 1.02 | S. cerevisiae deletion strains, locus YKL085W, strain MDH1, active compounds read low 1.02 | S. cerevisiae deletion strains, locus YKL160W, strain elf1, active compounds read low 0.981 | S. cerevisiae deletion strains, locus YKL190W, strain CNB1, active compounds read low 0.995 | S. cerevisiae deletion strains, locus YKR001C, strain vps1, active compounds read low 0.964 | S. cerevisiae deletion strains, locus YKR026C, strain gcn3, active compounds read low 0.986 | S. cerevisiae deletion strains, locus YLL001W, strain dnm1, active compounds read low 0.998 | S. cerevisiae deletion strains, locus YLL026W, active compounds read low 0.987 | S. cerevisiae deletion strains, locus YLL041C, strain sdh2, active compounds read low 0.981 | S. cerevisiae deletion strains, locus YLR027C, strain aat2, active compounds read low 0.99 | S. cerevisiae deletion strains, locus YLR039C, strain RIC1, active compounds read low 0.999 | S. cerevisiae deletion strains, locus YLR058C, strain SHM2, active compounds read low 0.991 | S. cerevisiae deletion strains, locus YLR102C, strain apc9, active compounds read low 0.992 | S. cerevisiae deletion strains, locus YLR113W, strain HOG1, active compounds read low 1.01 | S. cerevisiae deletion strains, locus YLR221C, strain rsa3, active compounds read low 0.999 | S. cerevisiae deletion strains, locus YLR258W, strain gsy2, active compounds read low 0.969 | S. cerevisiae deletion strains, locus YLR262C, strain YPT6 (second series), active compounds read low 0.999 | S. cerevisiae deletion strains, locus YLR262C, strain YPT6, active compounds read low 1.03 | S. cerevisiae deletion strains, locus YLR268W, strain sec22, active compounds read low 0.956 | S. cerevisiae deletion strains, locus YLR320W, strain mms22, active compounds read low 1.03 | S. cerevisiae deletion strains, locus YLR330W, strain CHS5, active compounds read low 0.992 | S. cerevisiae deletion strains, locus YLR342W, strain FKS1 (second series), active compounds read low 0.985 | S. cerevisiae deletion strains, locus YLR342W, strain FKS1, active compounds read low 0.986 | S. cerevisiae deletion strains, locus YLR357W, strain rsc2, active compounds read low 0.972 | S. cerevisiae deletion strains, locus YLR370C, strain arc18, active compounds read low 0.982 | S. cerevisiae deletion strains, locus YLR371W, strain rom2, active compounds read low 0.989 | S. cerevisiae deletion strains, locus YLR384C, strain iki3, active compounds read low 0.989 | S. cerevisiae deletion strains, locus YLR418C, strain cdc73, active compounds read low 0.95 | S. cerevisiae deletion strains, locus YML016C, strain PPZ1, active compounds read low 0.986 | S. cerevisiae deletion strains, locus YML032C, strain rad52, active compounds read low 0.966 | S. cerevisiae deletion strains, locus YML120C, strain ndi1, active compounds read low 0.981 | S. cerevisiae deletion strains, locus YML124C, strain tub3, active compounds read low 0.987 | S. cerevisiae deletion strains, locus YMR058W, strain fet3, active compounds read low 1.01 | S. cerevisiae deletion strains, locus YMR078C, strain ctf18, active compounds read low 0.974 | S. cerevisiae deletion strains, locus YMR125W, strain sto1, active compounds read low 0.936 | S. cerevisiae deletion strains, locus YMR129W, active compounds read low 0.982 | S. cerevisiae deletion strains, locus YMR205C, strain PFK2, active compounds read low 0.997 | S. cerevisiae deletion strains, locus YMR223W, strain ubp8, active compounds read low 1.01 | S. cerevisiae deletion strains, locus YMR231W, strain pep5, active compounds read low 0.978 | S. cerevisiae deletion strains, locus YMR263W, strain SAP30, active compounds read low 0.976 | S. cerevisiae deletion strains, locus YMR307W, strain GAS1, active compounds read low 1.01 | S. cerevisiae deletion strains, locus YNL067W, strain RPL9B, active compounds read low 0.977 | S. cerevisiae deletion strains, locus YNL071W, strain lat1, active compounds read low 0.98 | S. cerevisiae deletion strains, locus YNL128W, strain TEP1, active compounds read low 0.988 | S. cerevisiae deletion strains, locus YNL153C, strain GIM3, active compounds read low 0.981 | S. cerevisiae deletion strains, locus YNL175C, strain NOP13, active compounds read low 1 | S. cerevisiae deletion strains, locus YNL183C, strain NPR1, active compounds read low 0.942 | S. cerevisiae deletion strains, locus YNL197C, strain WHI3, active compounds read low 1.01 | S. cerevisiae deletion strains, locus YNL209W, strain ssb2, active compounds read low 0.993 | S. cerevisiae deletion strains, locus YNL224C, strain SQS1, active compounds read low 1 | S. cerevisiae deletion strains, locus YNL233W, strain BNI4, active compounds read low 0.988 | S. cerevisiae deletion strains, locus YNL248C, strain rpa49, active compounds read low 0.952 | S. cerevisiae deletion strains, locus YNL250W, strain rad50, active compounds read low 0.978 | S. cerevisiae deletion strains, locus YNL271C, strain bni1, active compounds read low 0.984 | S. cerevisiae deletion strains, locus YNL298W, strain CLA4, active compounds read low 0.985 | S. cerevisiae deletion strains, locus YNL307C, strain MCK1, active compounds read low 0.989 | S. cerevisiae deletion strains, locus YNL322C, strain KRE1 (second series), active compounds read low 0.971 | S. cerevisiae deletion strains, locus YNL322C, strain KRE1, active compounds read low 0.991 and 1.02 | S. cerevisiae deletion strains, locus YNR049C, strain mso1, active compounds read low 0.968 | S. cerevisiae deletion strains, locus YNR052C, strain pop2, active compounds read low 0.989 | S. cerevisiae deletion strains, locus YOL006C, strain TOP1, active compounds read low 0.973 | S. cerevisiae deletion strains, locus YOL012C, strain htz1 0.603 | S. cerevisiae deletion strains, locus YOL147C, strain pex11, active compounds read low 0.983 | S. cerevisiae deletion strains, locus YOR001W, strain rrp6, active compounds read low 0.986 | S. cerevisiae deletion strains, locus YOR061W, strain CKA2, active compounds read low 0.99 | S. cerevisiae deletion strains, locus YOR069W, strain VPS5, active compounds read low 0.992 | S. cerevisiae deletion strains, locus YOR070C, strain gyp1, active compounds read low 0.99 | S. cerevisiae deletion strains, locus YOR080W, strain dia2, active compounds read low 0.975 | S. cerevisiae deletion strains, locus YOR083W, strain WHI5 (second series), active compounds read low 1.01 | S. cerevisiae deletion strains, locus YOR083W, strain WHI5, active compounds read low 0.928 | S. cerevisiae deletion strains, locus YOR106W, strain vam3, active compounds read low 0.966 | S. cerevisiae deletion strains, locus YOR136W, strain idh2, active compounds read low 1 | S. cerevisiae deletion strains, locus YOR144C, strain elg1, active compounds read low 0.99 | S. cerevisiae deletion strains, locus YOR184W, strain ser1, active compounds read low 0.98 | S. cerevisiae deletion strains, locus YOR231W, strain MKK1, active compounds read low 0.986 | S. cerevisiae deletion strains, locus YOR265W, strain rbl2, active compounds read low 0.99 | S. cerevisiae deletion strains, locus YOR270C, strain vph1, active compounds read low 0.981 | S. cerevisiae deletion strains, locus YOR290C, strain snf2, active compounds read low 0.97 | S. cerevisiae deletion strains, locus YOR316C, strain cot1, active compounds read low 0.987 | S. cerevisiae deletion strains, locus YPL051W, strain arl3, active compounds read low 0.991 | S. cerevisiae deletion strains, locus YPL055C, strain LGE1, active compounds read low 1 and 1.01 | S. cerevisiae deletion strains, locus YPL078C, strain atp4, active compounds read low 0.985 | S. cerevisiae deletion strains, locus YPL106C, strain sse1, active compounds read low 0.936 | S. cerevisiae deletion strains, locus YPL240C, strain hsp82, active compounds read low 0.991 | S. cerevisiae deletion strains, locus YPL241C, strain CIN2, active compounds read low 0.992 and 1.01 | S. cerevisiae deletion strains, locus YPL256C, strain CLN2, active compounds read low 0.96 | S. cerevisiae deletion strains, locus YPR119W, strain clb2, active compounds read low 0.998 | S. cerevisiae deletion strains, locus YPR141C, strain kar3, active compounds read low 0.979 | S. cerevisiae deletion strains, locus YPR163C, strain tif3, active compounds read low 0.987 | S. cerevisiae deletion strains, locus YPR167C, strain met16, active compounds read low 0.987 | S. cerevisiae deletion strains, strain wtn01, active compounds read low 0.95 | S. cerevisiae strains, strain wild type, active compounds read low 0.987
